HT1080-NT tox: kills 2HG-producing HT-1080-NT fibrosarcoma cells. HT-1080-NT fibrosarcoma viability, CellTiter-Glo ATP luminescence, 48 h. Potency, µM (top dose mostly 46.1 µM), without a hit: top-dose activity, negative = less viability, hits mostly cytotoxic. 360,000 compounds, 1.6% hits;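 note: NT is the 2HG producing partner of a matched IDH1 knockdown line; 0% = DMSO-treated cells and -100% = media-only wells without cells; nearly all actives have a fitted effect of over 55% in size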
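Read-out is CellTiter-Glo luminescence after 10 minutes at room temperature, following 48 hours' compound treatment of HT-1080-NT cells (750 cells/well, RPMI, 5% FBS, 37 degrees C).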
MCF10A rerep: inducers of DNA re-replication in MCF 10A breast cells; MCF 10A DNA re-replication, Hoechst nuclear intensity, 48 h; Potency, µM (highest dose often 46.1 µM), inactives show at the highest dose activity, positive = re-replication, most hits filed as activators; 350,000 compounds, 2.9% hits; AID 624296; note: % of control where 0% means no effect; nearly all actives have a fitted effect of over 50% in size
HT1080 IDH1KD tx: toxicity to HT-1080 IDH1 knockdown cells (counter line); HT-1080 IDH1 knockdown viability, ATP luminescence, 48 h; AID 686971; Potency, µM (series often up to 46.1 µM), without a hit: top-dose activity, negative = toxicity, most hits filed as cytotoxic; 360,000 compounds, 2% hits;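 note: 0% = DMSO wells and -100% = cell-free medium wells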
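Assay cells: HT-1080 with IDH1 knockdown, 750 per well, RPMI/5% FBS. Exposure: 48 h at 37 °C following 2 h pre-incubation. Read: CellTiter-Glo luminescence; fitted concentration-response, curve class assigned.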
KB-3-1 cytotox: kills parental KB-3-1 adenocarcinoma cells; 400,000 compounds, 1.4% hits; KB-3-1 viability, CellTiter-Glo ATP luminescence, 72 h; Potency, µM (doses to about 46.1 µM), actives largely listed as cytotoxic; note: % is set by controls: 0 for no effect and ±100 for the full control effect; nearly all actives have a fitted effect of over 60% in size
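Parental KB-3-1 adenocarcinoma cells in phenol-red-free DMEM with 10% FBS were pin-treated with compounds at several concentrations, incubated 72 h at 37 °C, and viability read by CellTiter-Glo luminescence; concentration-effect curves were fitted after normalization.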
KB-V1 cytotox: kills drug-selected multidrug resistant KB-V1 cells; Potency, µM (titrated, usually from 46.1 µM), most hits filed as cytotoxic; 400,000 compounds, 3.4% hits; KB-V1 MDR cells viability, CellTiter-Glo, 72 h; AID 1347076; note: % is set by controls: 0 for no effect and ±100 for the full control effect; nearly all actives have a fitted effect of over 60% in size
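KB-V1 MDR subline cells in DMEM (phenol-red free, 10% FBS) exposed to compounds in qHTS concentration series for 72 h at 37 degrees C. Viability read by CellTiter-Glo luminescence; concentration-effect curves fitted after normalization and correction.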
SW480 rerep: induces DNA re-replication in SW480 colon adenocarcinoma cells; 340,000 compounds, 1.8% hits; Potency, µM (titrated, usually from 46.1 µM), for inactives: at the highest dose re-replication activation, most hits filed as activators; AID 624297; SW480 DNA re-replication, Hoechst DNA content imaging, 48 h; note: % of control where 0% means no effect; nearly all actives have a fitted effect of over 55% in size
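Quantitative HTS format with DMSO vehicle controls; 48 hr drug incubation at 37 C, then 40 min Hoechst staining and scanning imager measurement at 405 nm excitation.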
An asterisk follows results filed as active; [ ] = dose if it differs, or a comment. Most compounds without a hit are left out; they make up all but 7.9% or so of the library. Calls come from the whole dose curve; as a rule, active = well fitted curve in the direction sought with a large enough effect; inconclusive = small, poorly fitted or top-dose-only effect, or another doubt; inactive = no such curve, though single readings can be large; an effect the other way counts as inactive or inconclusive. Potency is the fitted concentration of half-maximal effect.

What do the screens show for `COC(=O)c1c(C)oc2ccc(N(C(=O)c3ccncc3)S(=O)(=O)c3ccc(Br)cc3)cc12`?
KB-3-1 cytotox: inactive; KB-V1 cytotox: inactive

What do the screens show for `CCOCCn1c(C)c(C(=O)OCC)c2cc(O)c3ccccc3c21`?
HT1080-NT tox: 0%; MCF10A rerep: 14%; HT1080 IDH1KD tx: 7%; KB-3-1 cytotox: inactive; KB-V1 cytotox: 2.1µM*; SW480 rerep: -1%

What do the screens show for `O=C(COC(=O)Cc1ccc(Br)cc1)NCc1ccccc1`?
HT1080-NT tox: 3%; HT1080 IDH1KD tx: 3%; KB-3-1 cytotox: inactive; KB-V1 cytotox: inactive

How did Cc1ccc(C)c(OCc2cc(C(=O)N(C)Cc3nccn3C)no2)c1 do in these assays?
HT1080-NT tox: -17%; MCF10A rerep: 16%; HT1080 IDH1KD tx: 0%; KB-3-1 cytotox: inactive; KB-V1 cytotox: 13µM*; SW480 rerep: 0%

What do the screens show for `CCCCCn1c(=O)[nH]c2cc(C(=O)Nc3ccc(OC)c(OC)c3)ccc2c1=O`?
KB-3-1 cytotox: inactive; KB-V1 cytotox: inactive

How did CC[N+]1(CC(=O)c2ccc(Br)cc2)CCCCC1 do in these assays?
KB-3-1 cytotox: inactive; KB-V1 cytotox: inactive

What do the screens show for `CCOC(=O)Cc1c(C)nc2c(-c3ccccc3)cnn2c1C`?
HT1080-NT tox: -3%; MCF10A rerep: 1.3µM*; HT1080 IDH1KD tx: -10%; KB-3-1 cytotox: inactive; KB-V1 cytotox: inactive; SW480 rerep: inconclusive

Results for CC(=O)Nc1ccc(S(=O)(=O)NCC2CCC(C(=O)NCCc3ccc(C)cc3)CC2)cc1 (stereo not given) ?
KB-3-1 cytotox: inactive; KB-V1 cytotox: inactive

How did O=C(CSc1ncccn1)Nc1ncc(C(F)(F)F)cc1Cl do in these assays?
HT1080-NT tox: -1%; MCF10A rerep: 2.1µM*; HT1080 IDH1KD tx: -3%; KB-3-1 cytotox: inactive; KB-V1 cytotox: inactive; SW480 rerep: -61%

What do the screens show for `CCOC(=O)/C=c1\s/c(=C\c2c(OCC)ccc3ccccc23)c(=O)n1CC(=O)NCC1CCCO1` (stereo not given)?
HT1080-NT tox: -19%; MCF10A rerep: inconclusive; HT1080 IDH1KD tx: inconclusive; KB-3-1 cytotox: inconclusive; KB-V1 cytotox: inconclusive; SW480 rerep: 23%

Results for CCN1CCN(c2oc(/C=C/c3ccccc3)nc2C#N)CC1 ?
HT1080-NT tox: 10%; MCF10A rerep: 23µM*; HT1080 IDH1KD tx: -2%; KB-3-1 cytotox: inactive; KB-V1 cytotox: inactive; SW480 rerep: inconclusive

How did CCCNC(=O)CN1C(=O)c2c(c3ccccc3n2C)C1c1ccc(OC)cc1 (stereo not given) do in these assays?
KB-3-1 cytotox: inactive; KB-V1 cytotox: inactive

Results for C[n+]1ccccc1/C=N/O ?
HT1080-NT tox: 41%; MCF10A rerep: 3%; HT1080 IDH1KD tx: -2%; KB-3-1 cytotox: inactive; KB-V1 cytotox: inactive; SW480 rerep: -9%

What do the screens show for `CC(C)(C)OC(=O)C(Oc1ccccc1[N+](=O)[O-])C(=O)OC(C)(C)C`?
HT1080-NT tox: 7%; HT1080 IDH1KD tx: 9%; KB-3-1 cytotox: inactive; KB-V1 cytotox: inactive

What do the screens show for `CCOC(=O)c1cnc2c(OC)cccc2c1N1CCN(c2ccccn2)CC1`?
HT1080-NT tox: -14%; MCF10A rerep: inconclusive; HT1080 IDH1KD tx: -14%; KB-3-1 cytotox: inactive; KB-V1 cytotox: 8.2µM*; SW480 rerep: -6%

How did CCN(CC)S(=O)(=O)c1cc(C(=O)Nc2ccc(Cl)cn2)ccc1C do in these assays?
HT1080-NT tox: -10%; MCF10A rerep: 10%; HT1080 IDH1KD tx: -3%[9.24 µM]; KB-3-1 cytotox: inactive; KB-V1 cytotox: 9.2µM*; SW480 rerep: -4%

Results for N#CCSc1nc(Nc2ccc3c(c2)OCO3)c2ccccc2n1 ?
HT1080-NT tox: inconclusive; MCF10A rerep: inconclusive; HT1080 IDH1KD tx: -22%; KB-3-1 cytotox: inactive; KB-V1 cytotox: 15µM*; SW480 rerep: 1%

Results for Cc1ccc(S(=O)(=O)c2cn(Cc3cccc(F)c3)c3cc(N4CCCC4)c(F)cc3c2=O)cc1 ?
KB-3-1 cytotox: inactive; KB-V1 cytotox: inactive

How did Cc1cc(O)c(C(c2ccc(F)cc2)N2CCCCC2)c(=O)n1Cc1ccco1 (stereo not given) do in these assays?
KB-3-1 cytotox: inactive; KB-V1 cytotox: inactive

How did COc1cccc(NC(=O)CSc2nc(=O)n(Cc3ccccn3)c3c2CCC3)c1 do in these assays?
KB-3-1 cytotox: inactive; KB-V1 cytotox: inactive

Results for CCC1=C(c2ccc(C)cc2)S(=O)(=O)N=C1N1CCC(C(=O)NCCc2cccc(OC)c2)CC1 ?
KB-3-1 cytotox: inactive; KB-V1 cytotox: inactive

Results for CCCCn1c(SCC(=O)N2CCCC2)nc2c1c(=O)n(C)c(=O)n2C ?
HT1080-NT tox: 0%; MCF10A rerep: -3%; HT1080 IDH1KD tx: -17%; KB-3-1 cytotox: inactive; KB-V1 cytotox: 9.2µM*; SW480 rerep: -2%

What do the screens show for `Fc1ccccc1COc1ccc2ccccc2c1CNc1nn[nH]n1`?
HT1080-NT tox: 13µM*; MCF10A rerep: inconclusive; HT1080 IDH1KD tx: 16µM*; KB-3-1 cytotox: inconclusive; KB-V1 cytotox: inactive; SW480 rerep: inconclusive

How did COCCNC(=O)Cn1nc(N2CCN(c3ccccc3OC)CC2)ccc1=O do in these assays?
KB-3-1 cytotox: inactive; KB-V1 cytotox: inactive

How did COc1ccc(OC)c(NC(=O)C2CCN(Cc3cnn(-c4ccccc4)c3-n3cccc3)CC2)c1 do in these assays?
HT1080-NT tox: -2%; MCF10A rerep: 13%; HT1080 IDH1KD tx: inconclusive; KB-3-1 cytotox: inactive; KB-V1 cytotox: 8.2µM*; SW480 rerep: inconclusive

How did N#C/C(=N\Nc1ccc([N+](=O)[O-])cc1)C(N)=S do in these assays?
HT1080-NT tox: inconclusive; MCF10A rerep: inconclusive; HT1080 IDH1KD tx: 13µM*; KB-3-1 cytotox: inconclusive; KB-V1 cytotox: inconclusive; SW480 rerep: -9%

Compound activity from PubChem BioAssay.
